Screens as filed in PubChem BioAssay.
An excerpt weighted towards active compounds, which were near 22% of everything screened.
CYP2C19 inhib – inhibitors of human CYP2C19; P33261; CYP2C19 Supersomes, luciferin-H EGE luminescence, 30 min; inhibition, % at 5 µM; 21% of 96,000 active;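 active means CYP2C19 inhibition above a set limit at 5 µM in the primary screen, cut at about 50% in these data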
Target sequence (P33261 whole entry, looked up): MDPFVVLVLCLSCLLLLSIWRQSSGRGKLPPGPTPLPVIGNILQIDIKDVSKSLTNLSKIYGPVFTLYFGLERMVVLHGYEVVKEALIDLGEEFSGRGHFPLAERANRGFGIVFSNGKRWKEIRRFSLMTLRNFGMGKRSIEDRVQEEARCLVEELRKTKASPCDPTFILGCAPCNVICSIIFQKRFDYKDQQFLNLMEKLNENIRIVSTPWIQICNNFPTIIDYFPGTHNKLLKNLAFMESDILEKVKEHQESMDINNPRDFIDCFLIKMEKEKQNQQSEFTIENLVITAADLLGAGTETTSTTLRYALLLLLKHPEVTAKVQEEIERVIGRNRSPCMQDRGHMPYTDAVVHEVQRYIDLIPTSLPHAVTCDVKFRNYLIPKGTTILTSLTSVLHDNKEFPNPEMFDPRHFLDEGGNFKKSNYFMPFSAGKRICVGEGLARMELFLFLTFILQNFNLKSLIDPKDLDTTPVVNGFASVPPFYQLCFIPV
CYP2C19 activ – increases human CYP2C19 enzyme activity | P33261 | 96,000 tested, under 10 active | activation factor at 5 µM | recombinant CYP2C19, luciferin-H EGE luminescence; active compounds read high; 0 = fully inhibited enzyme, 1 = untreated enzyme;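 active means activation factor of at least 2 at 5 µM in the primary screen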
CYP2C9 inh – inhibitors of human CYP2C9; CYP2C9 Supersomes, luciferin-H conversion, luminescence; inhibition, % at 5 µM; 20% of 96,000 active;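 active means blocking of liver enzyme CYP2C9 beyond about 50% at 5 µM, limit read from the data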
CYP2C9 act – increases human cytochrome P450 2C9 activity | P11712 | recombinant CYP2C9, luciferin-H conversion, luminescence; active compounds read high; factor 1 = untreated enzyme, 0 = blocked | activation factor at 5 µM | 1.4% of 96,000 active | AID 1024;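 active means activation factor of 2 or more for CYP2C9 at a 5 µM dose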
E-sel TNF inh – blocks E-selectin expression induced by TNF alpha. HUVEC TNFa-induced E-selectin immunofluorescence, high content. inhibition, % at 2 µM. 0.71% of 120,000 active;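 active means inhibition above the batch mean plus 3 SD, and confirmed as a hit on visual image review, cut at about 43% in these data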
cytoskel mod – cytoskeleton assembly modification; HUVEC TNFa F-actin phalloidin imaging, high content; inhibition, % at 2 µM; 0.18% of 91,000 active; AID 836;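 active means inhibition above the batch mean plus 3 SD and confirmed as a hit by visual image inspection, cut at about 30% in these data, passing the limit was not always enough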
Of the large screens only hits and unclear results are named; the others gave an inactive call.

COCCn1c(COC)nc2ccccc21	none
CCN(CC)C(=O)CSc1nc2ncc(Br)cc2[nH]1	CYP2C19 inhib 69
CCOC(=O)N1CCN(C(=O)c2ccc3c(=O)n(CCc4ccccc4)c(=S)[nH]c3c2)CC1	CYP2C19 inhib 72, CYP2C9 inh 71
Cc1cc(C(=O)CSc2nnc(-c3ccncc3)n2-c2ccccc2)c(C)n1C	CYP2C19 inhib 84.2 (no result: E-sel TNF inh)
CC1(C)NC(=O)N(CC(O)Cn2nnc3ccccc32)C1=O (stereo not drawn)	CYP2C19 inhib 68.7
O=C(Nc1ccc2nc(-c3cccs3)c(-c3cccs3)nc2c1)NC1CC1	none (no result: cytoskel mod)
CC(=O)NS(=O)(=O)c1cccnc1Nc1ccc(Cl)cc1	CYP2C9 inh 85
COc1ccc(S(=O)(=O)Nc2c(C)c(C)cc3c2ncn3C)cc1	none (no result: CYP2C19 inhib, CYP2C19 activ, CYP2C9 inh, CYP2C9 act, cytoskel mod)
Cc1ccc(C)c(C(=O)CSc2nnnn2C(C)C)c1	CYP2C19 inhib 66
CN1CCN(C2=C(Cl)C(=O)N(C3CCCCC3)C2=O)CC1	CYP2C19 inhib 93.5 (no result: E-sel TNF inh)
CCNS(=O)(=O)c1ccc(CCC(=O)NCc2ccc(C)cc2)cc1	none (no result: CYP2C19 inhib, CYP2C19 activ, CYP2C9 inh, CYP2C9 act, cytoskel mod)
CCC(CC)c1nnc(NC(=O)c2c(-c3ccccc3)noc2C)s1	CYP2C9 inh 58 (no result: E-sel TNF inh)
Cc1nc(S(=O)(=O)c2ccc(Cl)cc2Cl)nc2c1CCC2	none
O=c1c2ccccc2nc(SCc2nc(-c3ccccc3)no2)n1-c1ccc(F)cc1	CYP2C9 inh 59 (no result: cytoskel mod)
Cc1nn(-c2cc(N(S(C)(=O)=O)S(C)(=O)=O)c(Cl)cc2Cl)c(=O)n1C	none (no result: CYP2C19 inhib, CYP2C19 activ, CYP2C9 inh, CYP2C9 act, cytoskel mod)
CCCCOC(=O)c1cc(-c2ccc(/C=N/n3cnnc3)o2)ccc1Cl	none (no result: CYP2C19 inhib, CYP2C19 activ, CYP2C9 inh, CYP2C9 act)
Cc1ccc(-c2nc3ccccn3c2NCc2ccc3c(c2)OCO3)cc1	CYP2C19 inhib 80.0, CYP2C9 inh 72.3
CCNC(=O)CSc1nc2ccccc2c(=O)n1CCCOC(C)C	CYP2C19 inhib 76.4, CYP2C9 inh 61.7 (no result: cytoskel mod)
COc1ccc(C(=O)c2sc(NC(C)C)nc2N)cc1OC	CYP2C19 inhib 86 (no result: E-sel TNF inh)
CC(C)C(=O)Nc1ccc2c(c1)C(=O)N(CCC(=O)O)C2=O	none
COc1cccc(-n2nnnc2SCC(=O)Nc2cccc(NC(C)=O)c2)c1	CYP2C9 inh 50 (no result: E-sel TNF inh)
CCCCN(C)CCCNC(=O)c1ccc2c(c1)NC(=O)C(N1CCOCC1)S2 (stereo not drawn)	cytoskel mod inconclusive (no result: E-sel TNF inh)
CC(C)c1ccccc1NC(=O)COc1ccc(C(=O)NCCc2ccccc2)cc1	none (no result: CYP2C19 inhib, CYP2C19 activ, CYP2C9 inh, CYP2C9 act, cytoskel mod)
CN(C)C(=O)COc1ccc(Oc2ccccc2)cc1	none (no result: CYP2C19 inhib, CYP2C19 activ, CYP2C9 inh, CYP2C9 act, cytoskel mod)
COc1ccc(-c2ccc(=O)n(Cc3ccc([N+](=O)[O-])cc3)n2)cc1	none (no result: CYP2C19 inhib, CYP2C19 activ, CYP2C9 inh, CYP2C9 act, cytoskel mod)
CSCC[C@H](NC(=O)CC(C)(C)C)c1nc2ccccc2[nH]1	none (no result: E-sel TNF inh)
COCCCNC(c1ccccc1)c1ccncc1 (stereo not drawn)	CYP2C19 inhib 86, CYP2C9 inh 65
c1cncc(-c2noc(C34CC5CC(CC(C5)C3)C4)n2)c1	CYP2C19 inhib 82.6
Cc1ccc(C(=O)NC(NCc2ccco2)C(Cl)(Cl)Cl)cc1 (stereo not drawn)	none (no result: CYP2C19 inhib, CYP2C19 activ, CYP2C9 inh, CYP2C9 act, cytoskel mod)
CC(=O)Nc1ccc(S(=O)(=O)N2CCc3c(Cl)cccc3C2)cc1	CYP2C19 inhib 65, CYP2C9 act 2.7 (no result: E-sel TNF inh)
CC(NC(=O)CSc1nnc(COc2ccccc2)o1)c1ccccc1 (stereo not drawn)	CYP2C19 inhib 82 (no result: E-sel TNF inh)
Cc1cc(NCCN2CCOCC2)n2nc(C)c(-c3ccccc3)c2n1	none
CCOc1ccccc1C(=O)N1CCN=C1SCc1cccnc1	CYP2C19 inhib 64 (no result: E-sel TNF inh)
CCc1nc2ccccc2n1Cc1ccccc1OC	CYP2C19 inhib 96.5, CYP2C9 inh 65.4 (no result: E-sel TNF inh, cytoskel mod)
O=C(OCc1cnc(Cl)s1)c1c(F)cccc1F	none (no result: CYP2C19 inhib, CYP2C19 activ, CYP2C9 inh, CYP2C9 act, cytoskel mod)
CC(C)c1nc(N2CCCC2)c(C#N)c2c1CCCC2	CYP2C19 inhib 54, CYP2C9 inh 55
COc1ccc(OC)c(C(C)NC(C)=O)c1 (stereo not drawn)	none
Cc1ccccc1S(=O)(=O)Cc1ccc(C(=O)N2CCN(c3ccc(F)cc3)CC2)o1	none
CN(C)CCC(=O)c1ccc(Cl)cc1	none
CC(=O)c1c(C)nc2ccc(Cl)cn12	none
CC(C)(C)NC(=O)C(c1ccncc1)N(Cc1cccs1)C(=O)Cn1nnc(-c2cccs2)n1 (stereo not drawn)	CYP2C19 inhib 92, CYP2C9 inh 92
